Of roughly 7,900 targets only a part is listed; those with a hit were picked by preference. About 0.6% of all pairs of compound and target were hits. Unmarked numbers belong to inactive results.
Assays:
Experiment in all cases: log2 fold change, soluble protein after heating vs DMSO (PISA); higher = thermal stabilisation; K562 cells, 10 uM, 30 min; active = over 0.2 and 3.5 SD of the protein, either way, in both replicates (recomputed)
erlotinib = compound: C#Cc1cccc(Nc2ncnc3cc(OCCOC)c(OCCOC)cc23)c1 [erlotinib]
Summary of the method: (§1)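 K562 cells at 2×10^6 cells/mL were treated with 10 μM compound for 30 min. Aliquots were heated for 3 min across 48°C-58°C, pooled, and extracted in PBS with 0.5% NP-40 at 4°C; soluble protein was the supernatant after 21,000xg for 90 min. Soluble protein was quantified by TMTpro 16plex LC-MS/MS with channel sums equalised, and reported as log2 fold change in thermal stability against DMSO controls, with values from duplicates.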

[1] = compound: C/C(=N\NC(=O)C1=CC(=CC=C1)S(=O)(=O)N2CCOCC2)/C3=C(C=CC(=C3)Cl)O
Summary of the method: as §1

[2] = compound: C1=CC(=C(C=C1Cl)C2=NC3=NC=CN=C3C(=N2)NC4=CC=NC=C4)F
Summary of the method: as §1

[3] = compound: C1=CC(=CC=C1C2=NC3=C(N2)C=C(C=C3)C(=O)N)OC4=CC=C(C=C4)Cl
Summary of the method: as §1

[4] = compound: C1=CC2=C(C=CC(=C2)/C=C\3/C(=O)NC(=NCC4=CC=CS4)S3)N=C1
Summary of the method: as §1

[5] = compound: C1=CC2=NC=CN=C2C=C1/C=C/3\C(=O)NC(=O)S3
Summary of the method: as §1

[6] = compound: C1=CC=C(C=C1)C2=NC(=C(N2)C3=CC=NC=C3)C4=CC(=C(C=C4)Cl)O
Summary of the method: as §1

[7] = compound: C1=CC=C2C(=C1)C3=NNC4=CC=CC(=C43)C2=O
Summary of the method: as §1

[8] = compound: C1CCN(C1)C(=O)NC2=CC=CC(=C2)NC3=NC=C(C(=N3)NCCC4=CN=CN4)Br
Summary of the method: as §1

[9] = compound: C1CN(CCC1(CC2=CC=C(C=C2)Cl)N)C3=NC=NC4=C3C=CN4
Summary of the method: as §1

IRAK-1-4 Inhibitor I = compound: C1COCCN1CCN2C3=CC=CC=C3N=C2NC(=O)C4=CC(=CC=C4)[N+](=O)[O-] [IRAK-1-4 Inhibitor I]
Summary of the method: as §1

ibrutinib = compound: C=CC(=O)N1CCC[C@@H](n2nc(-c3ccc(Oc4ccccc4)cc3)c3c(N)ncnc32)C1 [ibrutinib]
Summary of the method: as §1

[10] = compound: CC(=O)c1cnc2ccc(-c3cc(Cl)c(O)c(Cl)c3)nc2c1N[C@H]1CC[C@H](CN(C)C)CC1
Summary of the method: as §1

ralimetinib = compound: CC(C)(C)Cn1c(N)nc2ccc(-c3[nH]c(C(C)(C)C)nc3-c3ccc(F)cc3)nc21 [ralimetinib]
Summary of the method: as §1

[11] = compound: CC(C)(O)CC(=O)NCCn1ccc2ncnc(Nc3ccc(Oc4cccc(C(F)(F)F)c4)c(Cl)c3)c21
Summary of the method: as §1

[12] = compound: CC(C)C1=C2N=C(C=C(N2N=C1)NCC3=CC=CC=C3)NCCCCCCN
Summary of the method: as §1

[13] = compound: CC(C)C[C@@H](C=O)NC(=O)[C@H](CC(C)C)NC(=O)[C@H](CC(C)C)NC(=O)OCc1ccccc1
Summary of the method: as §1

pinometostat = compound: CC(C)N(C[C@H]1O[C@@H](n2cnc3c(N)ncnc32)[C@H](O)[C@@H]1O)[C@H]1C[C@@H](CCc2nc3cc(C(C)(C)C)ccc3[nH]2)C1 [pinometostat]
Summary of the method: as §1

[14] = compound: CC1=C(C(CC(=O)N1)C2=CC=C(C=C2)C(F)(F)F)C(=O)NC3=C(C=C4C(=C3)C=NN4)F
Summary of the method: as §1

[15] = compound: CC1=C(C2=C(C=C1)C(=O)C3=CC=CC=C3N2CCCN)C
Summary of the method: as §1

Chain of UniProt P37268 (P37268 whole entry, looked up): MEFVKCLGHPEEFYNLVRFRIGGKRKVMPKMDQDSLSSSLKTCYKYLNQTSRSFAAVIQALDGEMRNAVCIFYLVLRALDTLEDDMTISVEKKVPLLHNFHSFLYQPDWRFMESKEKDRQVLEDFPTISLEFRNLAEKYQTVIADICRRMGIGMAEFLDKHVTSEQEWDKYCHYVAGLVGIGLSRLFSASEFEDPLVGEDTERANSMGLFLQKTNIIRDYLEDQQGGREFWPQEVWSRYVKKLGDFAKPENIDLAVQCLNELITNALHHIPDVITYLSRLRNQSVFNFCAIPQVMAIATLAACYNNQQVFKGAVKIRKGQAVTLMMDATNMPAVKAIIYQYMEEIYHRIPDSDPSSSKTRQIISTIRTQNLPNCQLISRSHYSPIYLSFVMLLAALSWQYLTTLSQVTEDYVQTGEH
Chain of UniProt O00458 (O00458 whole entry, looked up): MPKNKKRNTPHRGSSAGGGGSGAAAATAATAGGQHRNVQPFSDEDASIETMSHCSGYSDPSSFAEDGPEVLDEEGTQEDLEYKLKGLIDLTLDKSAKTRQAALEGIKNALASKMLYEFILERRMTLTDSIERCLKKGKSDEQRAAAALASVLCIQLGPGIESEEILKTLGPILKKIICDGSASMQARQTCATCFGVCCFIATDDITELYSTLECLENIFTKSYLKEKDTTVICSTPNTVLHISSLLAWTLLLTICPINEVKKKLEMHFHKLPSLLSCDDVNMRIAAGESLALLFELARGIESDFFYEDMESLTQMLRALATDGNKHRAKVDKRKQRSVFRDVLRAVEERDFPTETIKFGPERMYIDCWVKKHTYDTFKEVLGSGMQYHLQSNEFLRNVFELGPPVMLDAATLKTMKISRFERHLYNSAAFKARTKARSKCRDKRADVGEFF
Chain of UniProt Q92917 (Q92917 whole entry, looked up): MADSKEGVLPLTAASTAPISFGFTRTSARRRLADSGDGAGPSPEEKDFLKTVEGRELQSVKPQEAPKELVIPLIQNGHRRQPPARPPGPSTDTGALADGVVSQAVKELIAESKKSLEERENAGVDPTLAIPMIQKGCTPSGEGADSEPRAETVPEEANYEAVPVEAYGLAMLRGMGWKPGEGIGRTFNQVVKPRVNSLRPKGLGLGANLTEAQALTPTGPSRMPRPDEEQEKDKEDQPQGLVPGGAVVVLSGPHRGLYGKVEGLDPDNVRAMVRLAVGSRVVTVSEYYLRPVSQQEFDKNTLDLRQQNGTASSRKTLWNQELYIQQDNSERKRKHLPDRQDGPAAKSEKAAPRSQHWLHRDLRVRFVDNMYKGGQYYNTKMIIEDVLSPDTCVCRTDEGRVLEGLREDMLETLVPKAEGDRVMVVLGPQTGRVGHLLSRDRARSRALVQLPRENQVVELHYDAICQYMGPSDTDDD
Chain of UniProt Q8N2G8 (Q8N2G8 whole entry, looked up): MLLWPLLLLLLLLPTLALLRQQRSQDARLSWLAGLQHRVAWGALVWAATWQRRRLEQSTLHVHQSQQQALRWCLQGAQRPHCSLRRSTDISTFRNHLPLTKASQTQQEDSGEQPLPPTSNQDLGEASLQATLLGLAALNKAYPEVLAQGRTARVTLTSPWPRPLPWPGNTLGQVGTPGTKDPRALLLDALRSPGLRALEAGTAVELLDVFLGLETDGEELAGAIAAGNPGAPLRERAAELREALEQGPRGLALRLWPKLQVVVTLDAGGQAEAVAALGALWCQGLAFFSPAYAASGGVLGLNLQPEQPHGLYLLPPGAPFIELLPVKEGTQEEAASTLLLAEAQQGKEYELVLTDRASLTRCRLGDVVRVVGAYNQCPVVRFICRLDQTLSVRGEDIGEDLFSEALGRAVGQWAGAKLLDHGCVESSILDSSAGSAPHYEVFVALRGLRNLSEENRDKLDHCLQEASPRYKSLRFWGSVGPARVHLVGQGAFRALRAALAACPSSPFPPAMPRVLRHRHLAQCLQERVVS
Chain of UniProt Q9Y680 (Q9Y680 whole entry, looked up): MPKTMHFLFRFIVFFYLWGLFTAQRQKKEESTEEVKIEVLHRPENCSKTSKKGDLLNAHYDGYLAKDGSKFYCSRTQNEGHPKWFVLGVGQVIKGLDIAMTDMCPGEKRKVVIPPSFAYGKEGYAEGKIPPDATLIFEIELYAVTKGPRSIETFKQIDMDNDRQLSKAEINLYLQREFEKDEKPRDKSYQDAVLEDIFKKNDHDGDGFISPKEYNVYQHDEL
Chain of UniProt Q96LB3 (Q96LB3 whole entry, looked up): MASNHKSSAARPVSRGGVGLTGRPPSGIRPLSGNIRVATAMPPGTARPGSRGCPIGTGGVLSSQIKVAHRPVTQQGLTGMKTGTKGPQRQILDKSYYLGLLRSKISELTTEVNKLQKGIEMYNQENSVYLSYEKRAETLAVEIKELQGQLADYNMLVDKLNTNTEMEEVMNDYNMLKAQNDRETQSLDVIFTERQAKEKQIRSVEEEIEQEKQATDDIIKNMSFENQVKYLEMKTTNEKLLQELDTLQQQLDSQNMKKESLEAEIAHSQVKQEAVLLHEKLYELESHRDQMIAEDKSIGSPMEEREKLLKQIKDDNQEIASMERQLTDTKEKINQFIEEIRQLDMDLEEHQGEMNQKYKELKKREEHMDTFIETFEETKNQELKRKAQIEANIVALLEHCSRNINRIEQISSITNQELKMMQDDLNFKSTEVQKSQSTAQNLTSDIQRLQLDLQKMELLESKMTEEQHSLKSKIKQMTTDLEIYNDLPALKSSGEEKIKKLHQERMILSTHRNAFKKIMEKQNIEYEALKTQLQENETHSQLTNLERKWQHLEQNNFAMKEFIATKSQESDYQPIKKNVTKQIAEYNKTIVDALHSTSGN
Chain of UniProt Q8WUI4 (Q8WUI4 whole entry, looked up): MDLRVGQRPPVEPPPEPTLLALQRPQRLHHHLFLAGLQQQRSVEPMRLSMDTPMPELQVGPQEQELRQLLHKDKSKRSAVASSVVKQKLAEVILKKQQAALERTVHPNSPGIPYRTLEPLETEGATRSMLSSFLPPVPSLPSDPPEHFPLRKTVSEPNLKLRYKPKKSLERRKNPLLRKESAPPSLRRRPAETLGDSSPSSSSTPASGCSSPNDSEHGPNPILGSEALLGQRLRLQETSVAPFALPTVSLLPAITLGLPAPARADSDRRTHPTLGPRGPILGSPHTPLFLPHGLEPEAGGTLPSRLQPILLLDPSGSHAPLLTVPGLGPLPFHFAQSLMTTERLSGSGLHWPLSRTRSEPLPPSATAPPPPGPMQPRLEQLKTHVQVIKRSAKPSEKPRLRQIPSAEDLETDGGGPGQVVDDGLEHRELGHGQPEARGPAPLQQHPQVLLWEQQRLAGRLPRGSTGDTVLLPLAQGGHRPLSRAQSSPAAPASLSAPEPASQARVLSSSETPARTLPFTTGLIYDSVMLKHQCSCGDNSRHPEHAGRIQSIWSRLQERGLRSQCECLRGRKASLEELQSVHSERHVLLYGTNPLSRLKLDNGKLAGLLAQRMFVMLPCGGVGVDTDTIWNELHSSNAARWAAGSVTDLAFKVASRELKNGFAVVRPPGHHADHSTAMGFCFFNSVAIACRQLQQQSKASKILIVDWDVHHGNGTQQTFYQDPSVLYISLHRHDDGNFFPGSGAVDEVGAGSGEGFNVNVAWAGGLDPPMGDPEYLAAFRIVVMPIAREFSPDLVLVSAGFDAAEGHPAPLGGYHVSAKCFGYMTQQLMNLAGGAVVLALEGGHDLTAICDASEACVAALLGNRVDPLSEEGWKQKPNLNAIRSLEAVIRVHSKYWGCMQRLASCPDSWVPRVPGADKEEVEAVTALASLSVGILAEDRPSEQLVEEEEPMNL
Chain of UniProt Q9BUJ2 (Q9BUJ2 whole entry, looked up): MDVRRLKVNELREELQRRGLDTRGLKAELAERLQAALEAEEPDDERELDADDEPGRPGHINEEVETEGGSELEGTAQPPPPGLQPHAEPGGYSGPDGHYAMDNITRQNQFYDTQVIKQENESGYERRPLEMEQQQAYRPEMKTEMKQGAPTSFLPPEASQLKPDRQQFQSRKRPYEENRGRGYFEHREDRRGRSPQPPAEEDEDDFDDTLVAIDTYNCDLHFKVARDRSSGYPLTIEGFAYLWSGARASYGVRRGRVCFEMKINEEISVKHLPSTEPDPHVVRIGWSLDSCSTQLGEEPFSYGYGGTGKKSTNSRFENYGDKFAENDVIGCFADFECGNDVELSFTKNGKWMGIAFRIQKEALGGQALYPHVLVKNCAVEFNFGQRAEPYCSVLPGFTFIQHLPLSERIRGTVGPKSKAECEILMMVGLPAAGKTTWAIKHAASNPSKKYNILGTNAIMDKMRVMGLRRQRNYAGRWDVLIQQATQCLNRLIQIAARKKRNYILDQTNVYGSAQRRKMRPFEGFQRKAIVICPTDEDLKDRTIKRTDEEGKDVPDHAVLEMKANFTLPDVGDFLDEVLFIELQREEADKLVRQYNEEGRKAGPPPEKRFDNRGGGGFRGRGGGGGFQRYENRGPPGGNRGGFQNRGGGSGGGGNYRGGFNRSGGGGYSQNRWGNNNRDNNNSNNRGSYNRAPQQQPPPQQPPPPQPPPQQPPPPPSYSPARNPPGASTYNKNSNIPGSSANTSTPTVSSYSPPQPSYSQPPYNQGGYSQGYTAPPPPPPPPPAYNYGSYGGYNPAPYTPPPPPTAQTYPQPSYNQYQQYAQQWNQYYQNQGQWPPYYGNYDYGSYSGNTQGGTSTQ
Chain of UniProt P29084 (P29084 whole entry, looked up): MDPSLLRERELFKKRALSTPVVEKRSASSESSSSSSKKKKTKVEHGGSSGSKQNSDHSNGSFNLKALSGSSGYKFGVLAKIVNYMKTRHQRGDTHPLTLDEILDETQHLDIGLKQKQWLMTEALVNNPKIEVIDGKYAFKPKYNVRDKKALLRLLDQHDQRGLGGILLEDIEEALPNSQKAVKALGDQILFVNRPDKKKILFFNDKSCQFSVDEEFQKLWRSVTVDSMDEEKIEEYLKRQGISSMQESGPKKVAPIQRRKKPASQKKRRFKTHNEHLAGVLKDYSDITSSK
Chain of UniProt P0C0S5 (P0C0S5 whole entry, looked up): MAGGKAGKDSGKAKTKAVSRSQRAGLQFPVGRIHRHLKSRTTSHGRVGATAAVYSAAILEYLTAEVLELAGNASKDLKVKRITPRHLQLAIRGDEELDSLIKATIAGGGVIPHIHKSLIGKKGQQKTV

Target | log2 fold change (erlotinib) | log2 fold change [1] | log2 fold change [2] | log2 fold change [3] | log2 fold change [4] | log2 fold change [5] | log2 fold change [6] | log2 fold change [7] | log2 fold change [8] | log2 fold change [9] | log2 fold change (IRAK-1-4 Inhibitor I) | log2 fold change (ibrutinib) | log2 fold change [10] | log2 fold change (ralimetinib) | log2 fold change [11] | log2 fold change [12] | log2 fold change [13] | log2 fold change (pinometostat) | log2 fold change [14] | log2 fold change [15]
HNRNPK isoform 2 (UniProt P61978) | 0.042 | 0.019 | -0.003 | 0 | 0.058 | -0.008 | -0.013 | -0.024 | 0.011 | 0.02 | -0.014 | -0.014 | -0.161 | -0.054 | -0.025 | -0.283 (active) | 0.003 | -0.033 | 0.005 | -0.062
H2AZ1 (UniProt P0C0S5) | -0.025 | -0.13 | -0.554 | -0.014 | -0.087 | 0.169 | -0.189 | 0.036 | 0.07 | 0.037 | -0.115 | 0.087 | -0.125 | 0.247 | 0.031 | -0.022 | 0.244 | 0.268 | 0.022 | 1.74 (active)
HPCAL1 (UniProt P37235) | 0.011 | 0.048 | 0.029 | 0 | 0 | 0.057 | -0.063 | 0.002 | 0.013 | -0.034 | 0.02 | -0.015 | 0.028 | -0.117 | -0.018 | -0.081 | -0.015 | -0.003 | 0.001 | -0.041
GAPVD1 isoform 6 (UniProt Q14C86) | 0.008 | 0.133 | -0.036 | -0.043 | 0.033 | 0.007 | 0.002 | 0.037 | -0.012 | -0.041 | -0.044 | -0.087 | 0.005 | 0.056 | -0.111 | -0.278 (active) | 0.037 | 0.094 | 0.003 | -0.003
HNRNPUL1 (UniProt Q9BUJ2) | 0.022 | -0.009 | 0.018 | -0.012 | 0.001 | -0.01 | 0.004 | 0.014 | 0.029 | -0.048 | -0.055 | 0 | -0.072 | 0.005 | 0.027 | 0.007 | 0.035 | 0.01 | 0.014 | -0.096
FKBP7 (UniProt Q9Y680) | -0.027 | -0.027 | 0.005 | 0.037 | 0 | 0.081 | -0.037 | -0.042 | 0.039 | 0.048 | 0.018 | 0.033 | -0.031 | -0.033 | 0.017 | 0.055 | -0.005 | -0.059 | -0.029 | -0.022
FDFT1 (UniProt P37268) | 0.126 | -0.026 | -0.01 | 0.037 | 0.209 | 0 | 0.011 | 0.144 | -0.039 | 0.059 | 0.001 | 0.007 | -0.025 | -0.028 | -0.015 | -0.083 | 0.077 | -0.042 | 0.012 | -0.06
IFRD1 (UniProt O00458) | 0.226 | -0.021 | -0.124 | -0.008 | 0.134 | 0.199 | -0.013 | 0.068 | 0.042 | -0.04 | 0.033 | 0.058 | 0.203 | -0.014 | -0.002 | -0.035 | 0.168 | -0.029 | -0.095 | -1.05 (active)
GGT7 (UniProt Q9UJ14) | 0.012 | -0.006 | 0.084 | -0.027 | -0.001 | -0.004 | -0.018 | -0.01 | -0.035 | 0.062 | 0.04 | 0.038 | 0.02 | -0.046 | 0.015 | 0.095 | 0.001 | -0.005 | -0.015 | -0.031
GLYR1 (UniProt Q49A26) | -0.053 | -0.211 | -0.289 | 0.05 | -0.352 | 0.1 | -0.021 | -0.034 | 0.119 | -0.03 | -0.067 | -0.074 | 0.054 | 0.088 | 0.093 | -0.057 | 0.09 | 0.111 | -0.076 | -0.016
GTF2E2 (UniProt P29084) | 0.028 | 0.137 | 0.048 | -0.001 | 0.09 | 0.003 | -0.002 | 0.03 | -0.03 | -0.13 | -0.041 | -0.008 | -0.104 | -0.012 | -0.033 | -0.137 | 0.075 | 0.056 | 0.001 | 0.056
GHDC (UniProt Q8N2G8) | 0.062 | 0.046 | -0.002 | 0.013 | 0.011 | 0.003 | -0.021 | -0.008 | -0.009 | 0.06 | 0.014 | 0.015 | -0.036 | 0.007 | 0.037 | -0.277 (active) | 0.018 | -0.015 | 0.025 | -0.011
FDPS (UniProt P14324) | 0.18 | 0.174 | -0.022 | 0.067 | 0.3 | -0.026 | 0.06 | 0.186 | 0.006 | -0.309 | -0.127 | -0.066 | -0.096 | 0.048 | -0.319 | -0.63 (active) | -0.028 | 0.048 | 0.007 | 0.083
GPKOW (UniProt Q92917) | 0.099 | 0.116 | 0.016 | 0.016 | 0.057 | 0.013 | -0.016 | 0.029 | -0.011 | 0.001 | -0.016 | -0.005 | -0.172 | -0.08 | -0.026 | -0.184 | 0.006 | 0.047 | -0.034 | 0.056
IFT74 (UniProt Q96LB3) | 0.248 | -0.95 (active) | 0.125 | -0.352 | 0.087 | -0.033 | 0.211 | -0.038 | -0.076 | 0.337 | 0.067 | 0.146 | 0.02 | 0.27 | -0.095 | 0.191 | 0.076 | -0.024 | -0.085 | 0.071
HDAC7 isoform 5 (UniProt Q8WUI4) | 0.025 | 0.057 | -0.08 | 0.007 | -0.126 | -0.008 | -0.037 | -0.171 | -0.056 | 0.025 | 0.094 | -0.007 | -0.561 (active) | -0.123 | -0.031 | 0.108 | 0.036 | 0.035 | 0.029 | 0.065

From the supplement of paper PMC10849652
